Results as given in PubChem BioAssay.

Target: NADPH oxidase 5 (Homo sapiens) (UniProt Q96PH1)
Test: compounds shifting NOX5 Amplex Red fluorescence – cell-based, HEK293-NOX5, NOX inhibitor project, primary screen (AID 1161)
Conditions: HEK293-NOX5, ionomycin, 45 min, higher = more signal

Chain of NADPH oxidase 5 (Homo sapiens) (Q96PH1 whole entry, looked up): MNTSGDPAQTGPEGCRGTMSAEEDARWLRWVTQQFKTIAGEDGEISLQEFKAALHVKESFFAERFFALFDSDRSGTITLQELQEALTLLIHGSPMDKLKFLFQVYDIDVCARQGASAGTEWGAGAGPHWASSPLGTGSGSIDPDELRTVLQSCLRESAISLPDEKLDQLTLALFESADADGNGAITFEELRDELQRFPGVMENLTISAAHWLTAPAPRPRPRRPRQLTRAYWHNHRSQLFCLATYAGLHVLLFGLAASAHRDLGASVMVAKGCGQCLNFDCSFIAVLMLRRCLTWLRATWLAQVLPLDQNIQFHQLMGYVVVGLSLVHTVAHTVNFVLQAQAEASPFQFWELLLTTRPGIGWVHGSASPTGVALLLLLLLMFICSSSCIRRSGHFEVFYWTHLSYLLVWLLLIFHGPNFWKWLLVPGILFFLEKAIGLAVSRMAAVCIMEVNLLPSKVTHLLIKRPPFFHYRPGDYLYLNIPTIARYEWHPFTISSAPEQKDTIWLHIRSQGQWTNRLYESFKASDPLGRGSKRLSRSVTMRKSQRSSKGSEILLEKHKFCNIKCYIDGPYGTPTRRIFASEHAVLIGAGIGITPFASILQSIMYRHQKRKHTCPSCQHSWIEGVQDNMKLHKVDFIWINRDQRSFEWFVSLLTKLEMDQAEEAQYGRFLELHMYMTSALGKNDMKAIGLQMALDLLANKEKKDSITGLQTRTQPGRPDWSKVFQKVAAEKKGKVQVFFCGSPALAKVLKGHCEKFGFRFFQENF

| SMILES | z-score |
| --- | --- |
| C[N+](C)(C)CCCC[C@@H]1NC(=O)[C@@H]2C[C@H](C(=O)O)[C@H](c3cccc(OCCO)c3)N2C1=O | 1.01 |
| COCCOC(=O)N1C(=O)[C@@]2(c3cc(C#CCC(C(=O)OC)C(=O)OC)ccc31)[C@H](c1ccc(OCCO)cc1)N1[C@H](c3ccccc3)[C@H](c3ccccc3)OC(=O)[C@H]1[C@@H]2C(N)=O | 0.717 |
| Cc1cc(C)c(C(O)C2C=CC3C(=O)N(c4ccccc4)C(=O)C3N2Nc2ccc([N+](=O)[O-])cc2)c(C)c1 (stereo not given) | -1.63 |
| O=C(CS)NCCCCCNC(=O)[C@@H]1C[C@@H]2C(=O)N3CCC[C@H]3C(=O)N2[C@@H]1c1ccc(O)cc1 | -0.651 |
| C[C@@H]1ON(c2ccccc2)[C@H](c2ccccc2)[C@H]1C(=O)N1C(=O)OC[C@H]1Cc1ccccc1 | -1.37 |
| [N-]=[N+]=Nc1ccccc1[C@@H]1OC(c2ccc(OCCCO)cc2)=N[C@]1(CCS(=O)(=O)c1ccccc1)C(=O)NCc1ccccc1 | 1.15 |
| COc1ccc([Si](C)(C)[C@@H]2[C@@H](CC(=O)N(CCO)Cc3ccccc3)O[C@]3(C(=O)N(Cc4ccc(N5CCOC5=O)cc4)c4ccccc43)[C@H]2C)cc1 | 3.4 |
| COc1ccccc1CN1C(=O)c2ccccc2[C@@H](C(=O)NCC(C)C)[C@@H]1c1ccc(CO)cc1 | 1.67 |
| COC(=O)[C@@]1(Cc2ccc(F)cc2)[C@@H]2[C@@H](CC(=O)[C@H]2CC(=O)C(=O)N2CCCC2)CN1C(=O)c1ccccc1 | 1.28 |
| CC1CC/C=C\[C@H]2OC34C=CCN(c5ccc(Cl)cc5)C(=O)[C@H]3N(C(CO)C(C)C)C(=O)[C@]4(C)C2C(=O)O1 (stereo not given in full) | 2.39 |
| C=CCC(OC(C)=O)[C@@H]1[C@@H](N(Cc2cccc3ccccc23)C(=O)Cc2ccc(F)cc2)c2cc(OCCCO)ccc2N1C(=O)Cc1ccc(OC)cc1 (stereo not given in full) | 0.743 |
| COC(=O)[C@]1(Cc2ccccc2CN=[N+]=[N-])N=C(c2ccc(OCCCO)cc2)O[C@@H]1c1ccccc1 | -2.6 |
| CCCc1cc2c(n1Cc1ccc(OC)cc1)C(C)C1CN(C(=O)c3ccccc3)C(C)(C(=O)OC)C21 (stereo not given) | -3.28 |
| CN(C)C(=O)[C@@]1(CCC(=O)OC(C)(C)C)N=C(c2ccc(OCCCO)cc2)O[C@H]1c1ccccc1N=[N+]=[N-] | -1.97 |
| CCN(CC)c1ccc(N2CC=CC34O[C@@H]5/C=C\CCCOC(=O)C5[C@H]3C(=O)N(CCCCCO)[C@@H]4C2=O)cc1 (stereo not given in full) | 1.41 |
| COC(=O)[C@@]1(Cc2ccc(F)cc2)[C@H]2c3cc(C(=O)N(C)C)n(CCSCCO)c3C[C@H]2CN1C(=O)c1ccccc1 | -0.572 |
| C=CCNC(=O)[C@@H]1[C@H]2C(=O)O[C@H](c3ccccc3)[C@H](c3ccccc3)N2[C@H](c2ccc(O)cc2)[C@@]12C(=O)Nc1ccc(C#CCCO)cc12 | 0.425 |
| COC(=O)C(CC#Cc1ccc2c(c1)[C@]1(C(=O)N2)[C@H](c2ccccc2OCCO)N2[C@H](c3ccccc3)[C@H](c3ccccc3)OC(=O)[C@H]2[C@@H]1C(=O)Nc1nc2ccccc2s1)C(=O)OC | 0.545 |

| SMILES | z-score |
| --- | --- |
| COC(=O)[C@@]1(Cc2ccc(OC)cc2)[C@H]2c3cc(C(=O)N4CCCC4)n(CCc4ccc(O)c(OC)c4)c3C[C@H]2CN1C(=O)c1ccccc1 | -2.06 |
| CCOC(=O)C[C@H]1[C@H](OC(=O)c2ccccc2-c2ccccc2)[C@@H](NC(=O)c2ccccc2)c2cc(OCCCO)ccc2N1C(=O)Cc1ccc(OC)cc1 | 0.327 |
| C=C(/C(=C/C[C@@H](OC(=O)c1ccncc1)c1ccccc1OCCO)c1cnc2ccccc2c1)C(C)C | -2.56 |
| COCCOC(=O)N1C(=O)[C@@]2(c3cc(C#CCC(C(=O)OC)C(=O)OC)ccc31)[C@H](C(=O)N1CCCCCCC1)[C@H]1C(=O)O[C@H](c3ccccc3)[C@H](c3ccccc3)N1[C@@H]2c1ccc(O)cc1 | 1.01 |
| NC(=O)NCC#Cc1ccc2c(c1)[C@]1(C(=O)N2)[C@H](c2ccc(OCCO)cc2)N2[C@H](c3ccccc3)[C@H](c3ccccc3)OC(=O)[C@H]2[C@@H]1C(=O)N1CCCCCCC1 | 0.333 |
| C=C(CCCC)/C(=C/C[C@H](OC(=O)c1ccncc1)c1ccc(CO)o1)c1cc(C(=O)OC)ccc1OC | -1.57 |
| O=C1N(CCS(=O)(=O)c2ccccc2)Cc2ccccc2C[C@@]12COC(c1ccc(OCCCO)cc1)=N2 | -3.16 |
| C[N+](C)(C)CCCCNC(=O)[C@H]1C[C@H]2C(=O)NCC(=O)N2[C@H]1c1ccc(O)cc1 | 0.226 |
| CC(C)N1C(=O)c2ccccc2[C@](C)(C(=O)O)[C@@H]1c1ccc(CO)cc1 | -1.27 |
| C[N+](C)(C)CCCCCCNC(=O)[C@@H]1C[C@@H]2C(=O)NCC(=O)N2[C@@H]1c1ccc(O)cc1 | -0.757 |
| COCCCNC(=O)[C@@]1(Cc2ccccc2CN=[N+]=[N-])N=C(c2ccc(OCCCO)cc2)O[C@H]1c1ccccc1N=[N+]=[N-] | -1.31 |
| COC(=O)[C@@]1(Cc2ccc(OC)cc2)[C@H]2c3cc(C(=O)N(C)C)n(CCF)c3C[C@H]2CN1C(=O)c1ccccc1 | 0.602 |
| C=CCNC(=O)[C@H]1[C@@H]2C(=O)O[C@@H](c3ccccc3)[C@@H](c3ccccc3)N2[C@@H](c2ccc(OCCO)cc2)[C@]12C(=O)N(C(=O)OCCOC)c1ccc(C#CC3=CCCCC3)cc12 | 2.48 |
| O=C1C2C=CC(C(O)c3cccc4ccccc34)N(Nc3ccccc3)C2C(=O)N1c1ccccc1 (stereo not given) | -3.17 |
| COc1ccc(C#Cc2ccc3c(c2)[C@]2(C(=O)N3)[C@H](C(=O)O)[C@H]3C(=O)O[C@H](c4ccccc4)[C@H](c4ccccc4)N3[C@@H]2c2ccc(OCCO)cc2)cc1 | 1.12 |
| C=CCOC(=O)[C@H]1[C@@H]2C(=O)O[C@@H](c3ccccc3)[C@@H](c3ccccc3)N2[C@@H](c2ccc(OCCOC(=O)[C@H]3C[C@H]4C(=O)N[C@@H](CCCCN(C)C)C(=O)N4[C@H]3c3ccc(O)cc3)cc2)[C@]12C(=O)Nc1ccccc12 | 0.576 |
| COC(=O)[C@@]1(Cc2ccccc2)[C@H]2c3cc(C(=O)N(C)C)n(Cc4ccccn4)c3C[C@H]2CN1C(=O)c1ccccc1 | -2.08 |
